The nature of assay [1]: qHTS assay to identify small molecule antagonists of the thyroid receptor (TR) signaling pathway - cell viability counter screen (AID 743064). Note: nearly all actives have a fitted effect of over 50% in size. Put shortly:
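Plate GH3.TRE-Luc cells; incubate 4 h at 37 °C; add compound, then T3 to 1 nM final; incubate 23.5 h; add CellTiter-Fluor; incubate 30 min at 37 °C, 5% CO2; read fluorescence.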

Assay [2] in a line: qHTS assay to identify small molecule antagonists of the thyroid receptor (TR) signaling pathway (AID 743065). Note: series mostly up to about 70 µM; nearly all actives have a fitted effect of over 55% in size. Put shortly: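 GH3.TRE-Luc rat pituitary cells (two TREs driving luciferase) were dosed with compound, then stimulated with 1 nM T3 (final) for 23.5 h at 37 C. ONE-Glo luminescence was the read-out, with CellTiter-Fluor fluorescence as the cytotoxicity counter-screen.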

In assay [3] the test system is thyroid hormone receptor (rat, GH3 cells). Briefly: qHTS assay to identify small molecule agonists of the thyroid receptor (TR) signaling pathway (AID 743066; calls by dose curve).
Assay [4] addresses Estrogen receptor (Homo sapiens) (UniProt P03372). In words: qHTS assay to identify small molecule antagonists of the estrogen receptor alpha (ER-alpha) signaling pathway (AID 743069; active = well fitted curve in the direction sought with a large enough effect in the signal ratio in the repeat runs, not every such curve was filed as active; the % refers to the signal ratio). Put shortly: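 In this cell-based reporter format, GripTite HEK293 cells harbouring ER-alpha-UAS-bla were grown overnight with 2% charcoal-stripped FBS, dosed with DMSO-dissolved compounds, then challenged with 17beta-estradiol. After 18 hr at 37C, beta-lactamase activity was detected by FRET fluorescence.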

The nature of assay [5]: qHTS assay to identify small molecule antagonists of the estrogen receptor alpha (ER-alpha) signaling pathway - cell viability counter screen (AID 743074; calls by dose curve; note: nearly all actives have a fitted effect of over 45% in size).
Assay [6] concerns the target Estrogen receptor (Homo sapiens) (UniProt P03372). In words: qHTS assay to identify small molecule agonists of the estrogen receptor alpha (ER-alpha) signaling pathway (AID 743075; calls by dose curve).
For assay [7] the target is unchanged. Briefly: qHTS assay to identify small molecule agonists of the estrogen receptor alpha (ER-alpha) signaling pathway using the BG1 cell line (AID 743079). Note: nearly all actives have a fitted effect of over 20% in size. Note: potency is the fitted concentration of half-maximal effect.
Assay [8] in a line: qHTS assay to identify small molecule antagonists of the estrogen receptor alpha (ER-alpha) signaling pathway using the BG1 cell line (AID 743080; calls by dose curve;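 note: BG1 cells stimulated with 17beta-estradiol alongside compound; series mostly up to about 70 µM; nearly all actives have a fitted effect of over 25% in size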). The procedure, abridged:
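Quantitative HTS on the Tox21 10K library: BG1 cells with endogenous ER-alpha and ERE-luciferase reporter, 17beta-estradiol stimulation, 21.5 h compound exposure, luminescence endpoint with parallel fluorescence cytotoxicity counter-read.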

The nature of assay [9]: qHTS assay to identify small molecule antagonists of the estrogen receptor alpha (ER-alpha) signaling pathway using the BG1 cell line - cell viability counter screen (AID 743081).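 Note: compound given together with 17beta-estradiol as the ER stimulus; series mostly up to about 70 µM; nearly all actives have a fitted effect of over 45% in size.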
The next assay has as its target Aromatase (Homo sapiens) (UniProt P11511). In words: qHTS assay to identify aromatase inhibitors (AID 743083). Note: series mostly up to about 70 µM; nearly all actives have a fitted effect of over 55% in size.
Assay [10] in a line: qHTS assay to identify aromatase inhibitors - cell viability counter screen (AID 743084).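 Note: cells stimulated with testosterone during compound exposure; nearly all actives have a fitted effect of over 55% in size.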
The target in assay [11] is Aryl hydrocarbon receptor (Homo sapiens) (UniProt P35869). In words: qHTS assay to identify small molecule that activate the aryl hydrocarbon receptor (AhR) signaling pathway (AID 743085).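 Note: HG2L7.5c1 human HepG2 liver cells with stably integrated DRE-driven firefly reporter; series mostly up to about 70 µM; nearly all actives have a fitted effect of over 15% in size.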 The procedure, abridged:
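Steps: seed HepG2-AhR-luc cells; allow 5 h at 37C; pin-transfer test compound or vehicle; incubate 24 h at 37C; add viability dye (30 min, 37C) and read fluorescence; add luciferase substrate (30 min, RT) and read luminescence.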

Assay [12] in a line: qHTS assay to identify small molecule that activate the aryl hydrocarbon receptor (AhR) signaling pathway - cell viability counter screen (AID 743086).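 Note: HepG2 liver cells carrying the AhR DRE luciferase reporter; series mostly up to about 70 µM; nearly all actives have a fitted effect of over 45% in size.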 Put shortly:
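HepG2-AhR-luc (HG2L7.5c1) cells, 4000/well, treated 24 h at 37 C with compound; viability measured as CellTiter-Fluor fluorescence after 30 min in the same wells as the luciferase read.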

The target in assay [13] is Peroxisome proliferator-activated receptor gamma (Homo sapiens) (UniProt P37231). In words: qHTS assay to identify small molecule agonists of the peroxisome proliferator-activated receptor gamma (PPARg) signaling pathway (AID 743094; active = well fitted activation curve with a large enough effect in the signal ratio in the repeat runs, not every such curve was filed as active; the % refers to the signal ratio). Put shortly:
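Agonist activity was taken from a beta-lactamase reporter (FRET substrate, 1 h at room temperature) in HEK293H cells carrying a PPARg UAS-bla construct. Compounds in DMSO were incubated 17 h at 37C after a 5 h cell pre-incubation.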

Assay [14] shares this target. In words: qHTS assay to identify small molecule antagonists of the peroxisome proliferator-activated receptor gamma (PPARg) signaling pathway (AID 743191; calls by dose curve; note: series mostly up to about 63 µM; nearly all actives have a fitted effect of over 30% in size). Put shortly:
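GeneBLAzer PPARg UAS-bla HEK293H cells, 5 h post-plating, exposed to compounds 17 h at 37C. LiveBLAzer B/G FRET substrate added for 1 h at room temperature; beta-lactamase reporter read by fluorescence intensity.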

Assay [15] in a line: qHTS assay to identify small molecule antagonists of the peroxisome proliferator-activated receptor gamma (PPARg) signaling pathway - cell viability counter screen (AID 743194). Note: nearly all actives have a fitted effect of over 55% in size. The procedure, abridged: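 Cytotoxicity counter screen in PPARg-bla HEK293H cells, same wells as reporter assay. Compounds plus 50 nM rosiglitazone (final) for 17 h at 37 C, then viability read by CellTiter-Glo luminescence.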

Assay [16] in a line: qHTS assay for small molecule agonists of the antioxidant response element (ARE) signaling pathway (AID 743202; active = well fitted activation curve with a large enough effect in the signal ratio in the repeat runs, not every such curve was filed as active; the % refers to the signal ratio; note: potency is the fitted concentration of half-maximal effect). Put shortly: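 HepG2 ARE-bla cells; 16 h treatment at 37 C; FRET-based beta-lactamase fluorescence read after 2 h substrate incubation at room temperature.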
The nature of assay [17]: qHTS assay for small molecule activators of the heat shock response signaling pathway - cell viability counter screen (AID 743209). Note: nearly all actives have a fitted effect of over 50% in size. The procedure, abridged:
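Cytotoxicity counter screen run in the same wells as the heat-shock bla reporter assay: HeLa HSE-bla cells, 5 h compound exposure at 37 C, viability read by CellTiter-Glo luminescence.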

Assay [18] in a line: qHTS assay for small molecule activators of the heat shock response signaling pathway (AID 743210; active = well fitted activation curve with a large enough effect in the signal ratio in the repeat runs, with a control signal flat, not every such curve was filed as active; the % refers to the signal ratio;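 note: HeLa cells with beta-lactamase reporter driven by heat shock elements; series mostly up to about 63 µM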). Put shortly: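 Following overnight attachment, HSE-bla HeLa cells received test compounds for 5 h at 37 C; beta-lactamase activity was then detected via FRET substrate fluorescence.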
Assay [19] can be described thus: qHTS assay for small molecule agonists of the antioxidant response element (ARE) signaling pathway - cell viability counter screen (AID 743203; calls by dose curve; note: nearly all actives have a fitted effect of over 55% in size). The procedure, abridged:
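Viability counter screen: CellTiter-Glo luminescence, read after 30 min at room temperature, in ARE-bla HepG2 wells. Compound exposure lasted 16 h at 37C/5% CO2, following a 5 h pre-incubation of the cells after plating.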

In PubChem BioAssay (Tox21) one finds Potency and outcome data, which are given here for seven compounds.

SMILES strings stand for the structures. Inconclusive results are not listed. The source made the active and inactive calls. Unless noted, calls come from the whole dose curve; as a rule, active = well fitted curve in the direction sought with a large enough effect in the repeat runs; inconclusive = weak or mixed curves; inactive = no such curve, though single readings can be large; an effect the other way counts as inactive or inconclusive.

Chain of Aromatase (Homo sapiens) (P11511 whole entry, looked up): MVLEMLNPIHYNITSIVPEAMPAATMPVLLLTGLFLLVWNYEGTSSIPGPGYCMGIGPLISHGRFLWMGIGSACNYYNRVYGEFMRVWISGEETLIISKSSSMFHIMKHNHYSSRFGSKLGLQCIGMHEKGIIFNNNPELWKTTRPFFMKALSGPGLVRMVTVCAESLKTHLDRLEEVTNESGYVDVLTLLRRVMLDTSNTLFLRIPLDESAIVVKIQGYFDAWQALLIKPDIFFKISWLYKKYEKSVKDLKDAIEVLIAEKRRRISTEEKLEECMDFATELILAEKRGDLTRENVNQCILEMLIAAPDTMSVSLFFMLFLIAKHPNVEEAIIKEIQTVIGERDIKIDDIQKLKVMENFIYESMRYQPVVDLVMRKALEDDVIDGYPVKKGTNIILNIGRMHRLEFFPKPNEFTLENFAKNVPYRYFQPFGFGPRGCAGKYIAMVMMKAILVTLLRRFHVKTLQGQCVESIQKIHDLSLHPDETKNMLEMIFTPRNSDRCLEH
Chain of Estrogen receptor (Homo sapiens) (P03372 whole entry, looked up): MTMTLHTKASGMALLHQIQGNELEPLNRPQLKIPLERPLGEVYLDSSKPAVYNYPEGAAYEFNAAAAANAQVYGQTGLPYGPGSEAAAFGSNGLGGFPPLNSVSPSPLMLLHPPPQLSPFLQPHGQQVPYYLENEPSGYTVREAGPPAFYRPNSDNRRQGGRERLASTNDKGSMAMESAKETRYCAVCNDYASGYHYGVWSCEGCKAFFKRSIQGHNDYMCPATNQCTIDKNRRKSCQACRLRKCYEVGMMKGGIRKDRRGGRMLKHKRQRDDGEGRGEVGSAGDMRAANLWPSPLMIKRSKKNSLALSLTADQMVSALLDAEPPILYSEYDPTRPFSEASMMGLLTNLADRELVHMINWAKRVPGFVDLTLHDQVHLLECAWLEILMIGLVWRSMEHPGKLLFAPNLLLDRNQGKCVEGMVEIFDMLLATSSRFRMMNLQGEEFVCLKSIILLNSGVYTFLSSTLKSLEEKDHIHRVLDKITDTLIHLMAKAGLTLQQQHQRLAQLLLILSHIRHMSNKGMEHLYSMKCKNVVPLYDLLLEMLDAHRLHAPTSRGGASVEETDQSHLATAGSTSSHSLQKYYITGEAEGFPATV
Chain of Peroxisome proliferator-activated receptor gamma (Homo sapiens) (P37231 whole entry, looked up): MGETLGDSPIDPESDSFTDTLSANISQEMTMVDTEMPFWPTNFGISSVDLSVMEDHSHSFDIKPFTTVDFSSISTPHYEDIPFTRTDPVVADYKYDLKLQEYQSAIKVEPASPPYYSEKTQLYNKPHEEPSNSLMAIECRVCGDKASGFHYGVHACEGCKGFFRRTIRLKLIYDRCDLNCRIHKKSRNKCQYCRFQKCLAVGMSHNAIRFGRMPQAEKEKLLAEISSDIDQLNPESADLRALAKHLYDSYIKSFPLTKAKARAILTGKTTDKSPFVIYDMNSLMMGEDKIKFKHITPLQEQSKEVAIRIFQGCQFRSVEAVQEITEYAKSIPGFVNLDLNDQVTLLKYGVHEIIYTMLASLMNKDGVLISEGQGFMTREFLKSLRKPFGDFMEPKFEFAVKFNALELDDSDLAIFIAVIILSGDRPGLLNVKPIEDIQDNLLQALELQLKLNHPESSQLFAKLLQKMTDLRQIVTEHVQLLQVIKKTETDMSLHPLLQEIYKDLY
Chain of Aryl hydrocarbon receptor (Homo sapiens) (P35869 whole entry, looked up): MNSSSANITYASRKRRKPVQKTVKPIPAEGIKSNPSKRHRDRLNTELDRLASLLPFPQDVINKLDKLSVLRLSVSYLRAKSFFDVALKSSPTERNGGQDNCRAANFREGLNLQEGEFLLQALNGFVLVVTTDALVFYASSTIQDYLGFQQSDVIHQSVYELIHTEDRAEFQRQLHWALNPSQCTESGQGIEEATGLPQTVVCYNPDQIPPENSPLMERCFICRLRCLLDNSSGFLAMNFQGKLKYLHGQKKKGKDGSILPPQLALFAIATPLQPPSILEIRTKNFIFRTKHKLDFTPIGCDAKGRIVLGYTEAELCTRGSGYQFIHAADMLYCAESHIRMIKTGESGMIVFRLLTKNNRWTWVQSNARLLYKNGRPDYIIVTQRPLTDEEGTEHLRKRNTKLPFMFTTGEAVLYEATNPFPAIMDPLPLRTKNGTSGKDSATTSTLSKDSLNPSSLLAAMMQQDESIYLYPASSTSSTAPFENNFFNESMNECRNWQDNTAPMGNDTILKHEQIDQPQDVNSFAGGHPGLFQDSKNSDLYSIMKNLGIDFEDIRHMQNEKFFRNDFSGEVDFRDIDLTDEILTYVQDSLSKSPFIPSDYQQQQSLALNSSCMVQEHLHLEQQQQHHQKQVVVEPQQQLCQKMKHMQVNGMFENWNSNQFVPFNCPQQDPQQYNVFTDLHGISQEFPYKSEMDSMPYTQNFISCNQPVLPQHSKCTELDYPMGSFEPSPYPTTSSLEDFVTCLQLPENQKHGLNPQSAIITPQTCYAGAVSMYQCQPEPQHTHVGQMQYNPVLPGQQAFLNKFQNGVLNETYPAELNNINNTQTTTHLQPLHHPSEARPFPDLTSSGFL

In the case of `C=CC[N+]1([C@H]2C[C@H]3[C@@H]4CC[C@H]5C[C@H](OC(C)=O)[C@@H](N6CCCCC6)C[C@]5(C)[C@H]4CC[C@]3(C)[C@H]2OC(=O)CC)CCCCC1`, the Potency entry in assay [1], in assay [2], in assay [3], in assay [4], in [6] and in assay [7] was “inactive” each time. Further, the Potency result (in assay [8]; in [9]; with Aromatase (Homo sapiens); in assay [10]; in assay [11]; in assay [12]) was “inactive” throughout. The Potency entry in assay [13], in assay [14], in assay [15], in assay [16] and in assay [17] was “inactive” in each case. The call in [5] and in assay [18] was inactive.

On to `CC(=O)CC(=O)c1ccccc1`, for which the Potency entry in assay [1], in assay [2], in [3], in assay [4], in [6] and in assay [8] was “inactive” each time. Further, the Potency entry (in assay [9]; with Aromatase (Homo sapiens); in assay [10]; in assay [12]; in assay [14]; in [15]) was “inactive” in each case. For the same compound, the Potency entry in assay [16], in assay [19] and in [17] was “inactive” throughout. Further, the compound was classed as inactive in assay [5] and in assay [18]. For the same compound, the Potency in assay [7] was 34.6 µM (active).

On to `OC(CCN1CCCCC1)(c1ccccc1)C1CCCCC1` (stereo not drawn), for which the Potency result in assay [1], in [2], in assay [3], in assay [4], in [6] and in [7] was “inactive” each time. Further, the Potency entry (in [9]; in the assay with Aromatase (Homo sapiens); in [10]; in assay [11]; in [12]; in assay [13]) was “inactive” throughout. The Potency result in assay [16], in [19] and in [17] was “inactive” in each case. Further, the result in assay [5] and in assay [18] was inactive.

As to `Cc1ccc(C(N)=O)cc1N`, the Potency entry in assay [1], in assay [2], in assay [3], in assay [4], in [6] and in [7] was “inactive” each time. Moreover, the Potency result (in assay [8]; in assay [9]; with Aromatase (Homo sapiens); in assay [10]; in [12]; in assay [13]) was “inactive” each time. Further, the Potency result in assay [15], in [16] and in assay [19] was “inactive” throughout. In addition, the compound was called inactive in assay [5] and in assay [18].

Take `CC(=O)NCCCS(=O)(=O)O`: the Potency entry in assay [1], in assay [2], in [3], in assay [4], in [6] and in assay [7] was “inactive” each time. Moreover, the Potency result (in assay [8]; in assay [9]; in the assay with Aromatase (Homo sapiens); in assay [10]; in assay [11]; in [12]) was “inactive” in each case. The Potency result in assay [13], in assay [15], in assay [19] and in [17] was “inactive” throughout. Besides, the outcome in [5] and in assay [18] was inactive. Also, the Potency in assay [16] is 26.5 µM (active).

With `COC(=O)C(C)=O`, the Potency entry in assay [1], in [2], in [3], in assay [4], in [6] and in assay [7] was “inactive” each time. The Potency result (in assay [8]; in assay [9]; with Aromatase (Homo sapiens); in assay [10]; in assay [11]; in assay [12]) was “inactive” each time. In addition, the Potency entry in assay [13], in [14], in assay [15], in [16], in assay [19] and in assay [17] was “inactive” each time. Also, the compound was classed as inactive in [5] and in assay [18].

For the compound `O=c1c2ccccc2nnn1CCl`, the Potency result in [1], in [2], in assay [3], in [4], in [6] and in [7] was “inactive” throughout. Besides, the Potency entry (in [8]; in assay [9]; in the assay with Aromatase (Homo sapiens); in assay [10]; in [11]; in [12]) was “inactive” throughout. Moreover, the Potency result in assay [13], in assay [14], in assay [19] and in assay [17] was “inactive” each time. The outcome in assay [5] and in assay [18] was inactive.
